Test results taken from PubChem BioAssay (NCATS).
Several values for one entry are separate records, joined by “and”; a condition that tells them apart may be missing. Identical values can stand only once. Results filed as inconclusive are left out. Activity calls are given as the source filed them. Unless noted, calls follow the shape of the dose curve; as a rule, active = well fitted curve in the direction sought with a large enough effect; inconclusive = small, poorly fitted or top-dose-only effect, or another doubt; inactive = no such curve, though single readings can be large; an effect the other way counts as inactive or inconclusive.

Experiments:
[1] = Cell Viability - N2a (AID 540); conditions: N2a mouse neuroblastoma cell viability; activity change, negative = cytotoxicity: at 92.2 µM (top of the series);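 also: cells exposed to compound for 40 h at 37 °C; plate controls were DMSO alone for no effect and tamoxifen control for full effect; nearly all actives have a fitted effect of over 45% in size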
Outline: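 Luminescent ATP signal (CellTiter-Glo, 20 min at room temperature) served as the viability read-out after N2a cells were treated with compounds for 40 hours at 37 °C. Concentration-response data were fitted to the Hill equation for AC50.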

[2] = Cell Viability - Renal Proximal Tubule (AID 545); conditions: renal proximal tubule cells viability, primary cells of rat origin; at 91.7 µM (top of the series);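 also: 0% = DMSO only and -100% = 100 µM tamoxifen; nearly all actives have a fitted effect of over 40% in size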
Outline: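 Primary rat renal proximal tubule cells (1000/well) were treated with compounds for 40 hr at 37 °C in complete medium. Intracellular ATP was measured by CellTiter-Glo luminescence, and AC50 values came from Hill-equation fits of concentration-response data.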

[3] = MultiTox-Fluor Cytotoxicity Assay - LYMP1-003 - Dead Cells (AID 961);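 also: 0% = DMSO and 100% = tetraoctylammonium bromide; nearly all actives have a fitted effect of over 70% in size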
Outline: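 LYMP1-003 human lymphoblastoid cells (2500/well) exposed to compound 16 h at 37 C in complete medium; dead-cell protease read with bis-AAF-R110 fluorescence (Ex/Em 485/520) after 60 min at room temperature. Normalized to DMSO and 15 uM tetraoctylammonium bromide; AC50 from Hill fit.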

[4] = Cell Viability - LYMP2-003 (AID 965);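 also: cells exposed to compounds for 24 h before reading; 0% = DMSO only and full effect = 92 µM tetraoctylammonium bromide; nearly all actives have a fitted effect of over 50% in size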
Outline: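 Human lymphoblastoid cells (2500/well) were pre-incubated 5 hr at 37 C, then exposed to compounds over a concentration range for 24 hr at 37 C. Intracellular ATP was read by CellTiter-Glo luminescence; AC50 came from Hill-equation fits.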

[5] = Cell Viability - LYMP2-005 (AID 967);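 also: plate controls were DMSO only for no effect and 92 µM tetraoctylammonium bromide control for full effect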
Outline: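 CellTiter-Glo luminescence (cellular ATP) read-out; LYMP2-005 lymphoblastoid cells, 2500/well, 5 h pre-incubation, then 24 h compound exposure at 37 C in complete medium. Tetraoctylammonium bromide positive control; AC50 by standard Hill fit.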

[6] = Cell Viability - LYMP2-009 (AID 968);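 also: 0% = DMSO alone and the full-kill end = tetraoctylammonium bromide at 92 µM; nearly all actives have a fitted effect of over 55% in size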
[7] = Cell Viability - LYMP2-015 (AID 971);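 also: 0% = DMSO only and full effect = 92 µM tetraoctylammonium bromide; nearly all actives have a fitted effect of over 55% in size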
Outline: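 Luminescent ATP read-out (CellTiter-Glo) served as the viability measure after lymphoblastoid cells were exposed to compounds for 24 hours at 37 C. Concentration-response data were fitted with the Hill equation to give AC50.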

[8] = Cell Viability - LYMP2-019 (AID 973);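 also: 0% = DMSO alone and full effect = 92 µM tetraoctylammonium bromide; nearly all actives have a fitted effect of over 55% in size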
Outline: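 Luminescent ATP read-out (CellTiter-Glo, 30 min room temperature) served as the viability measure after 24 hr treatment of lymphoblastoid cells at 37 C. Concentration-response data were fitted to the Hill equation for AC50.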

[9] = Cell Viability - LYMP2-021 (AID 974);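 also: compound exposure lasts 24 hours at 37 °C; % is scaled to controls: 0 for no effect and ±100 for the full control effect; nearly all actives have a fitted effect of over 55% in size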
Outline: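 Plate 2500 lymphoblastoid cells per well and incubate 5 hr at 37 C. Add compounds over a concentration range and incubate 24 hr at 37 C. Add CellTiter-Glo, wait 30 min at room temperature, read luminescence.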

[10] = Cell Viability - LYMP2-023 (AID 975)
Outline: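 2500 cells/well, 5 hr 37 C; cpd 24 hr 37 C; CellTiter-Glo, 30 min RT; luminescence. qHTS conc-response, Hill fit -> AC50. Pos ctrl tetraoctylammonium bromide.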

[11] = Cell Viability - LYMP2-025 (AID 976);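 also: plate controls were DMSO only for no effect and tetraoctylammonium bromide control for full effect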
Outline: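 Seed 2500 LYMP2-025 cells/well; 5 hr at 37 C; add compound; 24 hr at 37 C; add CellTiter-Glo; 30 min RT; read luminescence. AC50 from Hill-modelled concentration-response.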

[12] = Cell Viability - LYMP2-002 (AID 977);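 also: plate controls were DMSO only for no effect and 92 µM tetraoctylammonium bromide for full effect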
Outline: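 Cytotoxicity is scored as concentration-dependent loss of cellular ATP in a human lymphoblastoid line after 24 hr compound treatment at 37 C. AC50 is obtained by modelling concentration-response data with the Hill equation.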

[13] = Cell Viability - LYMP2-006 (AID 978); also: % is scaled to controls: 0 for no effect and ±100 for the full control effect; nearly all actives have a fitted effect of over 60% in size
Outline: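 Human lymphoblastoid cells, 2500 per well, were preincubated 5 hr at 37 C, then exposed to compounds for 24 hr at 37 C in complete medium. Viability was read as intracellular ATP by CellTiter-Glo luminescence; AC50 from Hill-equation fits of qHTS concentration-response data.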

[14] = Cell Viability - LYMP2-008 (AID 980); also: % is scaled to controls: 0 for no effect and ±100 for the full control effect; nearly all actives have a fitted effect of over 60% in size
Outline: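 qHTS, human lymphoblastoid line, 2500 cells/well; 5 hr preincubation, 24 hr compound, 37 C. CellTiter-Glo ATP luminescence. AC50 via Hill equation. Tetraoctylammonium bromide positive control.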

[15] = Cell Viability - LYMP2-014 (AID 983);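 also: plate controls were DMSO only for no effect and 92 µM tetraoctylammonium bromide for full effect; nearly all actives have a fitted effect of over 50% in size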
Outline: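 Luminescent ATP signal (CellTiter-Glo, 30 min at room temperature) serves as the viability read-out after 24 hr compound exposure at 37 C. Cells were seeded at 2500 per well and settled 5 hr beforehand.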

[16] = Cell Viability - LYMP2-016 (AID 984)
Outline: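 Human lymphoblastoid cells (LYMP2-016), 2500/well in complete medium, preincubated 5 hr at 37 C, then compound-treated 24 hr at 37 C. Intracellular ATP read by CellTiter-Glo luminescence after 30 min at room temperature; AC50 from Hill-equation concentration-response fits.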

[17] = Cell Viability - LYMP2-026 (AID 989); also: % is scaled to controls: 0 for no effect and ±100 for the full control effect; nearly all actives have a fitted effect of over 50% in size
Outline: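 Luminescent ATP signal (CellTiter-Glo, 30 min room temperature) measures viable lymphoblastoid cells after 24 hr compound treatment at 37 C. Decreased ATP reflects acute toxicity; AC50 values come from Hill-equation modeling.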

[18] = Cell Viability - LYMP1-002 - Assay at 40 hr (AID 994);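 also: 0% = DMSO only and full inhibition = 92 µM tetraoctylammonium bromide; nearly all actives have a fitted effect of over 60% in size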
Outline: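 Luminescent ATP signal served as the viability readout, with decreases taken as toxicity. Cells were treated with compounds across a concentration range for 40 hours at 37 C, and AC50 values came from standard Hill modeling.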

[19] = molecular target: Thyroid hormone receptor beta (Homo sapiens) (UniProt P10828); assay: qHTS assay for small molecule agonists of thyroid hormone receptor beta signaling (AID 588545; calls by dose curve)
Outline: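 HEK 293 TR-UAS-bla; agonist mode; 18 hrs, 37 C; CCF4, ex 405/em 460 and 530 nm; norm. T3 10 nM = 100%, DMSO = 0%; Hill fit → EC50, efficacy.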

[20] = molecular target: Retinoic acid receptor RXR-alpha (Homo sapiens) (UniProt P19793); assay: qHTS assay for small molecule antagonists of retinoid X receptor alpha signaling (AID 588546; active = well fitted inhibition curve with a large enough effect in the signal ratio, with a control signal flat, not every such curve was filed as active; the % refers to the signal ratio;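 also: cells stimulated with 9-cis-retinoic acid as agonist; % is scaled to controls: 0 for no effect and ±100 for the full control effect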); conditions: HEK293T RXRa-UAS-bla, beta-lactamase ratio, antagonist mode
Outline: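 Beta-lactamase reporter inhibition, read as CCF4 fluorescence ratio (ex 405, em 460/530 nm) after 2 h at RT. HEK293T UAS-bla cells, 2500/well, were stimulated with 9-cis-RA at 500 or 100 nM final alongside test compound for 18 h at 37 C.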

Sequence of Retinoic acid receptor RXR-alpha (Homo sapiens) (P19793 whole entry, looked up): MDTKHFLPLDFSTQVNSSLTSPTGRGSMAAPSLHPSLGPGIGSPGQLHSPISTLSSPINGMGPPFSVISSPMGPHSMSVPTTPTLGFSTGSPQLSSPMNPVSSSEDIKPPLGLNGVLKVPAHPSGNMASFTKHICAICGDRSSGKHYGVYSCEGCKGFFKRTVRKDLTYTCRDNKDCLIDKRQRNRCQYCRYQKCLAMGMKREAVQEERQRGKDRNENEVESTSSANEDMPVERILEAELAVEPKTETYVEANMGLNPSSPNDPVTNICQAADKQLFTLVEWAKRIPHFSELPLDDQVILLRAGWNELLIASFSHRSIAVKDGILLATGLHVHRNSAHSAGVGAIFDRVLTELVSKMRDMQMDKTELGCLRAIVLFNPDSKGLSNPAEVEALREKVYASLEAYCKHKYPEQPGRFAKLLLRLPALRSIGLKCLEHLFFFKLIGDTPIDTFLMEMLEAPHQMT
Sequence of Thyroid hormone receptor beta (Homo sapiens) (P10828 whole entry, looked up): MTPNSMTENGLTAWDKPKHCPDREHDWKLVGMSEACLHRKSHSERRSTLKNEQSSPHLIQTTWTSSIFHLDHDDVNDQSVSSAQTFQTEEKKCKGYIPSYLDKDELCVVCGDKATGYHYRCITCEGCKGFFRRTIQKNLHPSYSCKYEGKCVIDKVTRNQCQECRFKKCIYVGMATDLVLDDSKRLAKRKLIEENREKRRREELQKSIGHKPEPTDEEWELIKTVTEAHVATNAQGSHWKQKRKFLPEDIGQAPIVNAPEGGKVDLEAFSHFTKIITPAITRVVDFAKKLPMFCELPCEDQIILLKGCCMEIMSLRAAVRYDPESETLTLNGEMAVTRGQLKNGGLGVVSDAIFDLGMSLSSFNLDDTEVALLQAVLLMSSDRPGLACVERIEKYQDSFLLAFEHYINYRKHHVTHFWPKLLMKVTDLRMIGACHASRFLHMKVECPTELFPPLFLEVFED

Nc1ccc(Cl)cc1Cl
inactive: activity change, negative = cytotoxicity [1] 7.32% | activity change, negative = cytotoxicity [2] -0.932% | Potency [3] | Potency [4] | Potency [5] | Potency [6] | Potency [7] | Potency [8] | Potency [9] | Potency [10] | Potency [11] | Potency [12] | Potency [13] | Potency [14] | Potency [15] | Potency [16] | Potency [17] | Potency [18] | outcome [19] | max response [20] -0.389% and -0.876%

CN(C)C=O
inactive: activity change, negative = cytotoxicity [1] -9.63% and 3.24% | activity change, negative = cytotoxicity [2] -1.87% and 6.39% | Potency [3] | Potency [4] | Potency [5] | Potency [6] | Potency [7] | Potency [8] | Potency [9] | Potency [10] | Potency [11] | Potency [12] | Potency [13] | Potency [14] | Potency [15] | Potency [16] | Potency [17] | Potency [18] | outcome [19] | max response [20] 8.45% and -9.56%

C=CCOC(=O)c1ccccc1C(=O)OCC=C
inactive: activity change, negative = cytotoxicity [1] -8.09% | activity change, negative = cytotoxicity [2] -7.06% | Potency [3] | Potency [4] | Potency [5] | Potency [6] | Potency [7] | Potency [8] | Potency [9] | Potency [10] | Potency [11] | Potency [12] | Potency [13] | Potency [14] | Potency [15] | Potency [16] | Potency [17] | Potency [18] | outcome [19] | max response [20] -2.1% and -17.2%

COc1ccc2nc(N)sc2c1
inactive: activity change, negative = cytotoxicity [1] -0.684% | activity change, negative = cytotoxicity [2] -14.7% | Potency [3] | Potency [4] | Potency [5] | Potency [6] | Potency [7] | Potency [8] | Potency [9] | Potency [10] | Potency [11] | Potency [12] | Potency [13] | Potency [14] | Potency [15] | Potency [16] | Potency [17] | Potency [18] | outcome [19] | max response [20] 1.97% and 2.53%

O=C(O)CC(C(=O)O)C(CC(=O)O)C(=O)O (stereo not given)
inactive: activity change, negative = cytotoxicity [1] -8.87% | activity change, negative = cytotoxicity [2] -9.72% | Potency [3] | Potency [4] | Potency [5] | Potency [6] | Potency [7] | Potency [8] | Potency [9] | Potency [10] | Potency [11] | Potency [12] | Potency [13] | Potency [14] | Potency [15] | Potency [16] | Potency [17] | Potency [18] | outcome [19] | max response [20] -2.56% and -11.2%

Cc1ccccc1C
inactive: activity change, negative = cytotoxicity [1] -22.6% and -8.22% | activity change, negative = cytotoxicity [2] -2.71% and -0.376% | Potency [3] | Potency [4] | Potency [5] | Potency [6] | Potency [7] | Potency [8] | Potency [9] | Potency [10] | Potency [11] | Potency [12] | Potency [13] | Potency [14] | Potency [15] | Potency [16] | Potency [17] | Potency [18] | outcome [19] | max response [20] 24.2% and -2.36%

O=NO
inactive: activity change, negative = cytotoxicity [1] -19.4% and -4.96% | activity change, negative = cytotoxicity [2] -3.27% and -5.21% | Potency [3] | Potency [4] | Potency [5] | Potency [6] | Potency [7] | Potency [8] | Potency [9] | Potency [10] | Potency [11] | Potency [12] | Potency [13] | Potency [14] | Potency [15] | Potency [16] | Potency [17] | Potency [18] | outcome [19] | max response [20] 16.8% and -9.55%

C1OCOCO1
inactive: activity change, negative = cytotoxicity [1] -19.8% | activity change, negative = cytotoxicity [2] -10.6% | Potency [3] | Potency [4] | Potency [5] | Potency [6] | Potency [7] | Potency [8] | Potency [9] | Potency [10] | Potency [11] | Potency [12] | Potency [13] | Potency [14] | Potency [15] | Potency [16] | Potency [17] | Potency [18] | outcome [19] | max response [20] 38.1%

C/C=C\c1ccc(OC)cc1
inactive: activity change, negative = cytotoxicity [1] -0.381% | activity change, negative = cytotoxicity [2] -7.43% | Potency [3] | Potency [4] | Potency [5] | Potency [6] | Potency [7] | Potency [8] | Potency [9] | Potency [10] | Potency [11] | Potency [12] | Potency [13] | Potency [14] | Potency [15] | Potency [16] | Potency [17] | Potency [18] | outcome [19] | max response [20] 3.92%
